We go through 7 compounds from PubChem BioAssay (Tox21).

Molecules are shown by their SMILES. Records with an inconclusive call do not appear. Active and inactive are the calls of the source. Unless noted, the call rests on the fitted dose curve; in most records, active means well fitted curve in the direction sought with a large enough effect in the repeat runs; inconclusive means weak or mixed curves; inactive means no such curve, though single readings can be large; an effect the other way counts as inactive or inconclusive.

The nature of experiment [1]: qHTS assay to identify small molecule agonists of the peroxisome proliferator-activated receptor delta (PPARd) signaling pathway - cell viability counter screen (AID 743211). Further: nearly all actives have a fitted effect of over 55% in size. Further: potency means the concentration at half of the fitted maximal effect. A digest of the protocol: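 Viability of GeneBLAzer PPARd UAS-bla HEK293H cells was assessed after 17 h compound incubation at 37C, using CellTiter-Glo reagent added after the reporter read and luminescence recorded 30 min later.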
Background: In qHTS, concentration-response curves come from the screen itself.

The nature of experiment [2]: qHTS assay to identify small molecule antagonists of the peroxisome proliferator-activated receptor delta (PPARd) signaling pathway - cell viability counter screen (AID 743213). Further: nearly all actives have a fitted effect of over 50% in size. Further: potency means the concentration at half of the fitted maximal effect. A digest of the protocol: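 Agonist-stimulated (L165041, 300 nM final) HEK293H PPARd UAS-bla cells are exposed to compounds for 17 h at 37 C, and ATP-based luminescence (CellTiter-Glo) from the same wells reports cytotoxicity.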

Experiment [3] can be described thus: qHTS assay to identify small molecule agonists of the farnesoid-X-receptor (FXR) signaling pathway - cell viability counter screen (AID 743218). Further: nearly all actives have a fitted effect of over 45% in size. Further: potency means the concentration at half of the fitted maximal effect. The procedure, abridged: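 Parallel cytotoxicity test: compound-treated (16 h, 37 C) HEK 293T FXR-bla reporter cells were lysed with CellTiter-Glo and luminescence recorded.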
The nature of experiment [4]: qHTS assay to identify small molecule antagonists of the farnesoid-X-receptor (FXR) signaling pathway - cell viability counter screen (AID 743221; active means well fitted cell-killing curve with a large enough effect in the repeat runs, not every such curve was filed as active; further: nearly all actives have a fitted effect of over 50% in size; further: potency means the concentration at half of the fitted maximal effect). A digest of the protocol: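 Quantitative HTS of the Tox21 10K library run in parallel with the beta-lactamase reporter read. HEK 293T cells carrying a UAS-driven bla reporter got compound and 50 uM CDCA (final) for 16 h; ATP-based luminescence followed.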

Experiment [5] is described as follows: qHTS assay to identify small molecule agonists of the vitamin D receptor (VDR) signaling pathway - cell viability counter screen (AID 743224). Further: nearly all actives have a fitted effect of over 50% in size. Further: potency means the concentration at half of the fitted maximal effect. The procedure, abridged: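 Plated VDR-bla cells (4 h, 37C) received compound, incubated 16 h, then LiveBLAzer substrate 2 h RT; CellTiter-Glo added afterwards, luminescence read at 30 min.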
Experiment [6] can be described thus: qHTS assay to identify small molecule antagonists of the vitamin D receptor (VDR) signaling pathway - cell viability counter screen (AID 743225). Further: nearly all actives have a fitted effect of over 50% in size. Further: potency means the concentration at half of the fitted maximal effect. A digest of the protocol: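 Cells (VDR-UAS-bla HEK 293T) are plated, rested 4 h at 37C, dosed with compound and 3 nM final 1-alpha,25-dihydroxy vitamin D3, and incubated 16 h. Viability is taken from CellTiter-Glo luminescence in the reporter wells.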

Experiment [7] in a line: qHTS assay to identify small molecule agonists of the NFkB signaling pathway - cell viability counter screen (AID 1159515; calls by dose curve; further: nearly all actives have a fitted effect of over 55% in size; further: potency means the concentration at half of the fitted maximal effect). A digest of the protocol: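 Using the same wells as the NFkB reporter read, ME-180 NFkB-bla cells given compounds for 5 hr were assessed for viability via CellTiter-Glo, with luminescence taken after a 30 min room-temperature incubation.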
Experiment [8] in a line: qHTS assay to identify small molecule agonists of the endoplasmic reticulum stress response signaling pathway - cell viability counter screen (AID 1159517; calls by dose curve; further: nearly all actives have a fitted effect of over 50% in size; further: potency means the concentration at half of the fitted maximal effect). The procedure, abridged:
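Luminescence readout: CellTiter-Glo, 30 min RT, same wells as the ESRE-bla reporter read. HeLa ESRE-bla, 1,500 cells/well, o/n 37 C; cpd 5 hr 37 C/5% CO2.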

The nature of experiment [9]: qHTS assay to identify small molecule antagonists of the retinoid-related orphan receptor gamma (ROR-gamma) signaling pathway - cell viability counter screen (AID 1159520). Further: nearly all actives have a fitted effect of over 50% in size. A digest of the protocol:
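Tet-on ROR gamma CHO cells (1,000/well) were plated 4 hr, given compounds in DMSO for 2 hr at 37 C, then induced with 1 uM final doxycycline for 16 hr. Viability was read as ATP by CellTiter-Glo luminescence after 30 min.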

Experiment [10] is described as follows: qHTS assay to identify small molecule agonists of the AP-1 signaling pathway - cell viability counter screen (AID 1159525; calls by dose curve; further: nearly all actives have a fitted effect of over 55% in size; further: potency means the concentration at half of the fitted maximal effect). The procedure, abridged:
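ME-180 AP-1-bla, 2500 cells/well, Opti-MEM + 0.5% dialyzed FBS; overnight 37 °C; cpd 15-pt titration, 5 h 37 °C; CellTiter-Glo 30 min RT; luminescence read; normalised to TOAB and DMSO controls.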

The target of experiment [11] is Retinoic acid receptor RXR-alpha (Homo sapiens) (UniProt P19793). The experiment in a line: qHTS assay to identify small molecule agonists of the RXR signaling pathway (AID 1159527; calls by dose curve; further: nearly all actives have a fitted effect of over 35% in size). The procedure, abridged:
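qHTS of the Tox21 10K library in GeneBLAzer RXR-alpha HEK 293T cells carrying a beta-lactamase reporter […]; 16 hr treatment, 9-cis retinoic acid as agonist control, FRET read-out.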

The target of experiment [12] is Bile acid receptor (Homo sapiens) (UniProt Q96RI1). The experiment in a line: qHTS assay to identify small molecule agonists of the farnesoid-X-receptor (FXR) signaling pathway (AID 743220; active means well fitted activation curve with a large enough effect in the signal ratio in the repeat runs, not every such curve was filed as active; the % refers to the signal ratio). A digest of the protocol: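 Beta-lactamase reporter under UAS control in GeneBLAzer FXR HEK 293T cells (5000/well) measured with LiveBLAzer FRET substrate after 2 h at room temperature. Compound exposure lasted 16 h at 37C.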

In experiment [13] the target is Vitamin D3 receptor (Homo sapiens) (UniProt P11473). The experiment in a line: qHTS assay to identify small molecule agonists of the vitamin D receptor (VDR) signaling pathway (AID 743222; calls by dose curve). A digest of the protocol: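 In VDR-bla cells, compound-induced beta-lactamase expression is quantified by FRET substrate fluorescence. Treatment lasts 16 h at 37C; substrate develops 2 h at room temperature.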

Experiment [14] has the same target. The experiment in a line: qHTS assay to identify small molecule antagonists of the vitamin D receptor (VDR) signaling pathway (AID 743223; active means well fitted inhibition curve with a large enough effect in the signal ratio in the repeat runs, not every such curve was filed as active; the % refers to the signal ratio). The procedure, abridged:
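Fluorescence from LiveBLAzer B/G FRET substrate, read after 2 h at room temperature, reflects beta-lactamase reporter activity in VDR-bla cells treated 16 h at 37C with compounds and agonist 1alpha,25-dihydroxyvitamin D3 (3 nM final).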

Experiment [15] concerns the target Nuclear receptor ROR-gamma (Homo sapiens) (UniProt P51449). The experiment in a line: qHTS assay to identify small molecule antagonists of the retinoid-related orphan receptor gamma (ROR-gamma) signaling pathway (AID 1159521). A digest of the protocol:
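RORγ antagonism is scored from reduced reporter luminescence in Tet-on CHO cells. Induction used 1 uM final doxycycline hyclate for 16 h at 37 C, following a 2 h compound exposure.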

The nature of experiment [16]: qHTS assay to identify small molecule agonists of the AP-1 signaling pathway (AID 1159526; calls by dose curve).
Experiment [17] concerns the target Peroxisome proliferator-activated receptor delta (Homo sapiens) (UniProt Q03181). The experiment in a line: qHTS assay to identify small molecule agonists of the peroxisome proliferator-activated receptor delta (PPARd) signaling pathway (AID 743212; calls by dose curve). The procedure, abridged:
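GeneBLAzer PPARd UAS-bla HEK293H cells (beta-lactamase reporter under UAS control), plated and rested 5 h at 37 C, then exposed to compounds in DMSO at 37 C; LiveBLAzer B/G FRET substrate added, 2 h room temperature, fluorescence read.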

Experiment [18] shares this target. Nature of the experiment: qHTS assay to identify small molecule antagonists of the peroxisome proliferator-activated receptor delta (PPARd) signaling pathway (AID 743215; active means well fitted inhibition curve with a large enough effect in the signal ratio in the repeat runs, not every such curve was filed as active; the % refers to the signal ratio; further: series mostly up to about 62 µM). A digest of the protocol:
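HEK293H UAS-bla, PPARd; agonist L165041 300 nM final with cpd in DMSO; 37 C 17 h; FRET substrate, RT 2 h; fluorescence intensity.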

The target of experiment [19] is Bile acid receptor (Homo sapiens) (UniProt Q96RI1). The experiment in a line: qHTS assay to identify small molecule antagonists of the farnesoid-X-receptor (FXR) signaling pathway (AID 743217; active means well fitted inhibition curve with a large enough effect in the signal ratio in the repeat runs, not every such curve was filed as active; the % refers to the signal ratio). A digest of the protocol: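 GeneBLAzer FXR-UAS-bla HEK 293T, CDCA-stimulated (50 uM final). Compound treatment 16 h, 37 °C. Detection: beta-lactamase cleavage of B/G FRET substrate, fluorescence.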

Retinoic acid receptor RXR-alpha (Homo sapiens), sequence (P19793 whole entry, looked up): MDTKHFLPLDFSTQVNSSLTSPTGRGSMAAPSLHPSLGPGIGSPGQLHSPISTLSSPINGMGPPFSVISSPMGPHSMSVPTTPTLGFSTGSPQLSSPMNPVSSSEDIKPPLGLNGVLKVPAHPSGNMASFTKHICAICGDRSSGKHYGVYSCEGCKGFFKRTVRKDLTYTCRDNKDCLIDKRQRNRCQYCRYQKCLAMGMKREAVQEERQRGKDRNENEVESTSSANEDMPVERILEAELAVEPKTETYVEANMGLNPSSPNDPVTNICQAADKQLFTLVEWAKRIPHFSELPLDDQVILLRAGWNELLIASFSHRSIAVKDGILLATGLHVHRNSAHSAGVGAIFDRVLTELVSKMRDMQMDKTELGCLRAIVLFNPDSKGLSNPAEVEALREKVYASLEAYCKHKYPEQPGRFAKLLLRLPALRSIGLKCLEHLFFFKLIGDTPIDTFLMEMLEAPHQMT
Vitamin D3 receptor (Homo sapiens), sequence (P11473 whole entry, looked up): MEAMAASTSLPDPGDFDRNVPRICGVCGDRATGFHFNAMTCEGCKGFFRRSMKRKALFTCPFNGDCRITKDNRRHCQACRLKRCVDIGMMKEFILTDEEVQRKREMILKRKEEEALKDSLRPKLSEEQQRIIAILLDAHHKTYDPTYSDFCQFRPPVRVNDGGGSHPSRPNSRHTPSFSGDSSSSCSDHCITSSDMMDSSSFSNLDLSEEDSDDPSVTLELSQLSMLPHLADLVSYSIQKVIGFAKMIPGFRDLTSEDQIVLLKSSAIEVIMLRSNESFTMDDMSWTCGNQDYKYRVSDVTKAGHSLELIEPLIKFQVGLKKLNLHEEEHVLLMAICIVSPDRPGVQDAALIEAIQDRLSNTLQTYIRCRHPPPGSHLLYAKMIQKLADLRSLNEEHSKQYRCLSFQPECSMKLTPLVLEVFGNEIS
Peroxisome proliferator-activated receptor delta (Homo sapiens), sequence (Q03181 whole entry, looked up): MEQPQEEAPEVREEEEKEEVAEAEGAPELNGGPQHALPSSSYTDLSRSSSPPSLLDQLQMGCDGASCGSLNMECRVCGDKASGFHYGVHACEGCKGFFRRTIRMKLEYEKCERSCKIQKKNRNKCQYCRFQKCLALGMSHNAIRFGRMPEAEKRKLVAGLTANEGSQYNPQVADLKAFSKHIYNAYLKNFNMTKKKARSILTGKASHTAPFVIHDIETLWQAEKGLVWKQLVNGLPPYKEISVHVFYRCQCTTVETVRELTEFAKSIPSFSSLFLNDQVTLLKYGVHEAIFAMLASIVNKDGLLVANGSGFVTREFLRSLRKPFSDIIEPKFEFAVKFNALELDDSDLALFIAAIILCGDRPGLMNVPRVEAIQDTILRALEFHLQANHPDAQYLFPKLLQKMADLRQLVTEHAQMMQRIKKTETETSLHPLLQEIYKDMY
Bile acid receptor (Homo sapiens), sequence (Q96RI1 whole entry, looked up): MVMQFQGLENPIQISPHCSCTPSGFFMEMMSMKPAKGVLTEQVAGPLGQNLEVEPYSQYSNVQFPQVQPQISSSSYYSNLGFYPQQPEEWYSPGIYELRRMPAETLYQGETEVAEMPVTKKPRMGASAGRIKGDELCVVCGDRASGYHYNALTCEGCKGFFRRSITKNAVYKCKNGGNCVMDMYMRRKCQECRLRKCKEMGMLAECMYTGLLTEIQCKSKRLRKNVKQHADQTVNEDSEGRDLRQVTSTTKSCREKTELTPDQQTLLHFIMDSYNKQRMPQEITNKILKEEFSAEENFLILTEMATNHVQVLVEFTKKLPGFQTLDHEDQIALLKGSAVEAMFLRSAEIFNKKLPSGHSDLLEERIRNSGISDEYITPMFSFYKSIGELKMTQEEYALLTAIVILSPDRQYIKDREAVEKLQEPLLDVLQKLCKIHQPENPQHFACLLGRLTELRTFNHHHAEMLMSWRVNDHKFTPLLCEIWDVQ

`c1ccc2c(c1)[nH]c1cnccc12`: the Potency result in experiment [1], in [2], in experiment [3], in experiment [4], in experiment [5] and in [6] was “inactive” each time. In addition, the Potency entry in experiment [7], in experiment [8], in [9] and in experiment [10] was “inactive” throughout. Also, the call in experiment [11] was inactive.

Take `CC1CCC(C(C)C)C(OC(=O)c2ccccc2N)C1` (stereo unspecified): the Potency was 24.2 µM (active) in [1]; 60.8 µM (active) in experiment [3]; 34.2 µM (active) in experiment [5]; 38.4 µM (active) in experiment [6]; 34.2 µM (active) in experiment [7]; 43 µM (active) in experiment [8]. Also, the Potency in experiment [10] was 38.4 µM (active). In addition, the result in experiment [12] was inactive.

Take `N#CC(Cl)Cl`: the Potency entry in [1], in experiment [2], in [3], in [4], in experiment [13] and in [14] was “inactive” in each case. Also, the Potency result in [5], in experiment [6], in [7], in [9], in [15] and in experiment [10] was “inactive” each time. The Potency result in experiment [16] is “inactive”.

`O=[N+]([O-])O.O=[N+]([O-])O.[Cd]`: the Potency in experiment [1] was 1.95 µM (active); in experiment [2], 5.49 µM (active); in experiment [3] it was 12.3 µM (active); in [4] it was 6.16 µM (active); in experiment [5] it was 1.74 µM (active); in experiment [6], 19.5 µM (active). In addition, the Potency entry in experiment [7], in [8] and in experiment [10] was “inactive” each time.

For `Fc1cccc(Cl)c1CCl`, the Potency result in experiment [17], in experiment [2], in experiment [18], in [19], in experiment [3] and in experiment [4] was “inactive” each time. For the same compound, the Potency entry in experiment [5], in [7], in [9], in [15], in experiment [10] and in experiment [16] was “inactive” throughout. The compound was called inactive in experiment [12] and in [11].

As for `CCC(C)(C)C(=O)OC1=C(c2ccc(Cl)cc2Cl)C(=O)OC12CCCCC2`, the Potency result in [1], in experiment [17], in experiment [2], in experiment [18], in [3] and in experiment [4] was “inactive” throughout. Moreover, the Potency result in [13], in experiment [5], in experiment [6], in experiment [7], in [15] and in experiment [10] was “inactive” throughout. In addition, the outcome in [12] and in experiment [11] was inactive.

`CCCCCCCCCCCCCN1CC(C)OC(C)C1` (stereo unspecified): the Potency entry in [17], in [2], in [18], in experiment [3], in [4] and in experiment [5] was “inactive” throughout. Also, the Potency result in [6], in experiment [7], in experiment [9], in experiment [15], in experiment [10] and in experiment [16] was “inactive” in each case.
